From the supplement of paper PMC5641865, “A screen for kinase inhibitors identifies antimicrobial imidazopyridine aminofurazans as specific inhibitors of the Listeria monocytogenes PASTA kinase PrkA” (The Journal of Biological Chemistry, 2017)
“And” between values parts separate entries of the source, which are not always exact repeats. Equal entries are not always repeated. ± gives the standard deviation of the averaged measurements.

Tested on: Listeria monocytogenes 10403S
Experiment: growth inhibition relative to ceftriaxone-alone control; higher = stronger potentiation of ceftriaxone growth inhibition
Conditions: 10 µM; ceftriaxone 1 ug/ml; 12 h
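Note: End-point A600 read in BHI broth at 37 °C with 2% DMSO, inhibition computed as (1 − OD with compound plus ceftriaxone ÷ OD with ceftriaxone only) × 100.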

Compound	growth inhibition
NC(=O)c1ccc2c(-c3ccnc(NCCCO)n3)c(-c3ccc(F)cc3)nn2c1	-7.27 ± 16%
CS(=O)(=O)CCNCc1ccc(-c2ccc3ncnc(Nc4ccc(OCc5ccccc5)c(C(F)(F)F)c4)c3c2)o1	-5.15 ± 0.36%
O=C1NC(=O)/C(=C/c2ccc3c(c2)OC(F)(F)O3)S1	41.2 ± 7.3%
CNC(=O)c1nn(C)c2c1C(C)(C)Cc1cnc(Nc3ccc(N4CCN(C)CC4)cc3)nc1-2	20.7 ± 8.5%
O=C1NCCc2[nH]c(-c3ccncc3)cc21	22.8 ± 14%
COC(=O)Nc1ccc(-c2nc(N3CCOCC3)c3cnn(C4CCN(Cc5cccnc5)CC4)c3n2)cc1	33.8 ± 29%
S=C(NCc1ccc2c(c1)OCO2)N1CCN(c2ncnc3c2oc2ccccc23)CC1 [Amuvatinib (MP-470)]	11.7 ± 22%
O=C1NC(=O)C(N2CCc3ccccc32)=C1c1ccc(Cl)cc1	14.5 ± 6%
Cc1csc(-c2nnc(Nc3ccc(Oc4ncccc4-c4ccnc(N)n4)cc3)c3ccccc23)c1	64 ± 34%
CN1CCN(c2ccc3nc(-c4c(N)c5c(F)cccc5[nH]c4=O)[nH]c3c2)CC1 [Dovitinib (TKI-258)]	1.47 ± 0.1%
O=S(=O)(CCNCc1ccc(-c2ccc3ncnc(Nc4ccc(OCc5cccc(F)c5)c(Cl)c4)c3c2)o1)c1ccccc1	-0.141 ± 13%
O=C(NOC[C@H](O)CO)c1ccc(F)c(F)c1Nc1ccc(I)cc1F	78.4 ± 6.9%
COc1cc2ncn(-c3cc(OCc4ccccc4Cl)c(C(N)=O)s3)c2cc1OC	-6.56 ± 0.46%
C#Cc1cccc(Nc2ncnc3cc(OCCOC)c(OCCO)cc23)c1	19.2% and 5.86%
Fc1ccc(-c2nc3n(c2-c2ccncc2)CCS3)cc1	-8.85 ± 15%
N#Cc1ccc2c(-c3ccnc(NC4CC4)n3)c(-c3ccc(F)cc3)nn2c1	7 ± 2.3%
C[C@@H](Oc1cc(-n2cnc3ccc(OCC4CCN(C)CC4)cc32)sc1C(N)=O)c1ccccc1Cl	-2.37 ± 3%
Cc1nnc(-c2ccc(C)c(-c3ccc(C(=O)Nc4cccc(C#N)c4)cc3)c2)o1	6.6 ± 12%
C#Cc1cccc(Nc2ncnc3ccc(OCCCCNCCS(C)(=O)=O)cc23)c1	-12 ± 5.6%

Compound	growth inhibition
CNC(=O)c1cc(Oc2ccc(NC(=O)Nc3ccc(Cl)c(C(F)(F)F)c3)c(F)c2)ccn1 [Regorafenib (BAY 73-4506)]	85.5 ± 3.7%
C[S+]([O-])c1ccc(-c2nc(-c3ccc(F)cc3)c(-c3ccncc3)[nH]2)cc1 (stereo not drawn)	28.4 ± 26%
CCS(=O)(=O)c1ccc(OC)c(Nc2ncc(-c3ccccc3Cl)o2)c1	-2.57 ± 15%
CC(C)CC(=O)Nc1n[nH]c2c1CN(C(=O)C1CCN(C)CC1)C2(C)C	-44.3 ± 75%
CC(C)(C)c1cc(/C=C(\C#N)C(N)=S)cc(C(C)(C)C)c1O [Tyrphostin AG 879 (AG 879)]	72.8 ± 30%
O=C(Nc1n[nH]c2cc(-c3ccc(F)cc3)ccc12)C1CC1	-9.6 ± 16%
Nc1ncnc2c1c(-c1cccc(OCc3ccccc3)c1)cn2C1CC(CN2CCCC2)C1 (stereo not drawn)	61.4 ± 52%
CCn1c(-c2nonc2N)nc2cncc(C(=O)N3CC[C@H](N)C3)c21	7.57 ± 2.1%
Nc1ccc(-c2ccc3ncc4ccc(=O)n(-c5cccc(C(F)(F)F)c5)c4c3c2)cn1 [Torin 2]	-20 ± 12%
O=C(Nc1cc(C(F)(F)F)cc(C(F)(F)F)c1)c1cc(Cl)ccc1O	97.6 ± 0.39%
CCN(CC)CCCCNc1ncc2cc(-c3cc(OC)cc(OC)c3)c(NC(=O)NC(C)(C)C)nc2n1	23.2 ± 6.8%
CCn1c(N)c(C(=O)NC)c(=O)c2ccc(C#CC(C)(O)COC)nc21 (stereo not drawn)	2.07 ± 6.6%
COc1cc(Nc2ncc(F)c(Nc3ccc4c(n3)N(COP(=O)(O)O)C(=O)C(C)(C)O4)n2)cc(OC)c1OC	10.1 ± 12%
COc1ccc2ncnc(Nc3ccc(OCc4ccccc4)cc3)c2c1	1.99 ± 13%
c1ccc(Cc2nc3ccc(Nc4ncnc5ccccc45)cc3[nH]2)cc1	-14.5 ± 19%
COc1cccc(/C=N/Nc2ncnc3c2cnn3-c2cccc(OC)c2)c1	-3.29 ± 11%
CCCNc1cccc(-n2ncc3c(N/N=C/c4ccncc4)ncnc32)c1	-6.32 ± 14%
Cc1cc(Cl)cc2c1NC(=O)C2=NNc1ccc(S(N)(=O)=O)cc1	-9.29 ± 7.3%
CCC(=O)Nc1ccc(C)c(-c2ccc(C(=O)NCC3CC3)cc2)c1	-2.46 ± 1.9%
